# Data from PubChem BioAssay (NCATS).
# Inconclusive results are not listed. Calls of active or inactive are those of the source. Calls come from the whole dose curve; as a rule, active = well fitted inhibition curve with a large enough effect; inconclusive = small, poorly fitted or top-dose-only effect, or effect the other way; inactive = flat fitted curve, though single readings scatter.
# Molecular target: ATP-dependent 6-phosphofructokinase (Trypanosoma brucei brucei) (UniProt O15648)
# Experiment: qHTS Assay to Find Inhibitors of T. brucei phosphofructokinase: hit validation (AID 492961);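 for activity change, negative = inhibition: luminescence reports ADP formed as PFK phosphorylates fructose-6-phosphate with ATP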
# Settings: T. brucei PFK, ADP-Glo luminescence; series mostly up to 51.4 µM; activity change, negative = inhibition: at the top concentration
# Method in brief: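 Measures ADP output of PFK (1.25 nM) at 0.1 mM ATP, 0.5 mM F6P, pH 8.0 TEA buffer with 5 mM MgCl2. No-enzyme wells define full inhibition; uninhibited enzyme wells define zero.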
# % is set by controls: 0 for no effect and ±100 for the full control effect; potency is the fitted concentration of half-maximal effect.
# Sequence of ATP-dependent 6-phosphofructokinase (Trypanosoma brucei brucei) (O15648 whole entry, looked up): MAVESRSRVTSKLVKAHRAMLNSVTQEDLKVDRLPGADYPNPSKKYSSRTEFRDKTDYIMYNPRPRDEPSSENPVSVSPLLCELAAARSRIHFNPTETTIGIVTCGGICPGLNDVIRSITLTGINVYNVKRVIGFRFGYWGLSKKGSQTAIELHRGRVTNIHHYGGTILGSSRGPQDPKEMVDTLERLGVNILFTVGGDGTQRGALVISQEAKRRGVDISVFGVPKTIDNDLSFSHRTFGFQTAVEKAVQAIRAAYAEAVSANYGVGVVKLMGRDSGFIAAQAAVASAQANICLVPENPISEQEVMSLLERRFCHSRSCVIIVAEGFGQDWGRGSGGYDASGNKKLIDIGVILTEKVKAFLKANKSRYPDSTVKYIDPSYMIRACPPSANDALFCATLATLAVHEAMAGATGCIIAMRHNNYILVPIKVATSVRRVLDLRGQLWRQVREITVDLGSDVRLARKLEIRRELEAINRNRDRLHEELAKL
Compound,"activity change, negative = inhibition",Potency
Oc1ccc(Cl)cc1Cc1cc(Cl)ccc1O,-7.24% (inactive),–
CC(C)[N+](C)(C)CC(O)COc1cccc2ccccc12 (stereo unspecified),-1.2% (inactive),–
Cc1cc2c(OCC(CNC(C)(C)C)OC(=O)c3ccccc3)cccc2[nH]1 (stereo unspecified),-8.13% (inactive),–
CN1CCc2cccc3c2[C@H]1Cc1ccc(O)c(O)c1-3,–,12.6 µM (active)
Cc1nc(-c2ccc(Cl)cc2)oc1COC(C)(C)C(=O)O,-4.2% (inactive),–
O=C(c1ccc(F)cc1)C1CCN(CCn2c(=S)[nH]c3ccccc3c2=O)CC1,3.74% (inactive),–
CC(=O)N[C@@H](CCC(=O)O)C(=O)O,1.62% (inactive),–
CC(C)=CCOc1ccc(/C=C/C(=O)c2ccc(OCC=C(C)C)cc2OCC(=O)O)cc1,-3.65% (inactive),–
CN1CCN(C2=Nc3ccccc3Sc3ccc(Cl)cc32)CC1,-1.63% (inactive),–
CCC(CC)(CC(=O)Nc1cccc(/C=C/c2nc(C3CCC3)cs2)c1)C(=O)O,0.279% (inactive),–
CC(=O)O[C@]1(C(C)=O)CC[C@H]2[C@@H]3C=C(Cl)C4=CC(=O)CC[C@]4(C)[C@H]3CC[C@@]21C,0.613% (inactive),–
C#C[C@]1(O)CC[C@H]2[C@@H]3CCC4=CC(=O)CC[C@@H]4[C@H]3CC[C@@]21CC,-5.09% (inactive),–
CN1CCN(C2=Nc3cc(F)ccc3Cc3ccccc32)CC1,1.53% (inactive),–
CCNC(=O)/C=C/c1cccc(Br)c1,0.693% (inactive),–
O=C(CN1CCN(Cc2ccc3c(c2)OCO3)CC1)N1c2ccccc2Sc2ccccc21,-9.63% (inactive),–
Cc1ccc(O)c([C@H](CCN(C(C)C)C(C)C)c2ccccc2)c1,3.11% (inactive),–
NC1CCN(c2nc3c(cc2F)c(=O)c(C(=O)O)cn3-c2ccc(F)cc2F)C1 (stereo unspecified),4.82% (inactive),–
OCc1ccccn1,11.4% (inactive),–

Compound,"activity change, negative = inhibition",Potency
CC(=O)NO,-3.76% (inactive),–
NC(=O)n1c(O)c(C(=O)c2cccs2)c2cc(Cl)ccc21,1.83% (inactive),–
N#CCC(=O)NN,9.74% (inactive),–
CCN(CC)CCNC(=O)COc1ccc(OC)cc1,1.63% (inactive),–
N=C(N)N1CCc2ccccc2C1,-5.37% (inactive),–
C#C[C@]1(OC(C)=O)CC[C@H]2[C@@H]3CCC4=C/C(=N/O)CC[C@@H]4[C@H]3CC[C@@]21CC,-1.86% (inactive),–
COc1ccc(C(=O)c2ccccc2O)c(O)c1,-4.13% [at 24.3 µM] (inactive),–
CC(=O)Nc1ncc([N+](=O)[O-])s1,-4.86% (inactive),–
CC(=O)OC[C@H]1O[C@@H](n2ncc(=O)[nH]c2=O)[C@H](OC(C)=O)[C@@H]1OC(C)=O,-8.23% (inactive),–
O[C@@H](c1cc(C(F)(F)F)nc2c(C(F)(F)F)cccc12)[C@H]1CCCCN1,3.87% (inactive),–
C/C=C/C=N/NC(=O)c1ccncc1,-5.27% (inactive),–
CC(C)Cc1ccc(CC(=O)O)cc1,0.374% (inactive),–
N/C(=N\N=C\c1ccc(Cl)cc1)N/N=C/c1ccc(Cl)cc1,-0.284% (inactive),–
CCCCNc1ccc(C(=O)OCCOCCOCCOCCOCCOCCOCCOCCOCCOC)cc1,1.75% [at 24.3 µM] (inactive),–
O=C(O)CCC(=O)Nc1ccc(S(=O)(=O)Nc2nccs2)cc1,-1.57% [at 24.3 µM] (inactive),–
CC(C)(Cc1c[nH]c2ccccc12)NCC(O)COc1ccccc1C#N (stereo unspecified),-1.64% (inactive),–
CCCCC(CC)COC(=O)c1ccc(N(C)C)cc1 (stereo unspecified),7.17% (inactive),–
CCN(CC)CCOc1ccccc1C(=O)CCc1ccccc1,-3.17% (inactive),–
